This is an account of results in publication PMC7862700, “An all-to-all approach to the identification of sequence-specific readers for epigenetic DNA modifications on cytosine”.

What all share (experiment): DAPPL (digital affinity profiling via proximity ligation, sequencing); 10 mM Tris-HCl pH 7.5, 50 mM NaCl, 1 mM DTT, 4% glycerol, room temperature, 30 min; GST-TFs on glutathione beads, 16-mer random dsDNA library, 0.1% formaldehyde crosslink after washing; high values mean tight binding
Holding throughout (settings): protein: recombinant; tags: N-terminal GST; dsDNA, one strand shown

For one assay, the target named is T1, ELK1 (Homo sapiens, UniProt P19419 1-428).
T1 sequence: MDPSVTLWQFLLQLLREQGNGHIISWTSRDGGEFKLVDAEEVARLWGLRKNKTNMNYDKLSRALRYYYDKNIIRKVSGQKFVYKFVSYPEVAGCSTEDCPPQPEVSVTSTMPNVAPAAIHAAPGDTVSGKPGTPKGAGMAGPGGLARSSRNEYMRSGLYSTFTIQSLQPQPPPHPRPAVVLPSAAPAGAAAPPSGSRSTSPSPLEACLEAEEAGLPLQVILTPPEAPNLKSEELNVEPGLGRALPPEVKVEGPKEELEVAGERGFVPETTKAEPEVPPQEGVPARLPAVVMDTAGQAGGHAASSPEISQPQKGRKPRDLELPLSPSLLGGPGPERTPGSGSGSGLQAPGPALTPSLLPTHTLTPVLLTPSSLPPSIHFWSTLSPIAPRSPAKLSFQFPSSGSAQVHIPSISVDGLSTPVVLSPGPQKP
Put shortly:
(§1)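 A tag-only sample was pooled with DNA-barcoded human transcription factors that had been expressed in yeast as GST fusions and captured on glutathione beads. The pools were incubated for 30 min at room temperature with 200 nmole of a random double-stranded 16-mer DNA library in Tris/NaCl/DTT/glycerol buffer, then washed, crosslinked with 0.1% formaldehyde, proximity-ligated (BsaI/T4 ligase, 1 h, 37 °C), PCR-amplified and sequenced on an Illumina NextSeq500. Binding signal is each hexamer's read frequency for a factor divided by its frequency for the tag-only sample.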

In the next assay the target is T2, GABPA (Homo sapiens, UniProt Q06546 1-454).
T2 sequence: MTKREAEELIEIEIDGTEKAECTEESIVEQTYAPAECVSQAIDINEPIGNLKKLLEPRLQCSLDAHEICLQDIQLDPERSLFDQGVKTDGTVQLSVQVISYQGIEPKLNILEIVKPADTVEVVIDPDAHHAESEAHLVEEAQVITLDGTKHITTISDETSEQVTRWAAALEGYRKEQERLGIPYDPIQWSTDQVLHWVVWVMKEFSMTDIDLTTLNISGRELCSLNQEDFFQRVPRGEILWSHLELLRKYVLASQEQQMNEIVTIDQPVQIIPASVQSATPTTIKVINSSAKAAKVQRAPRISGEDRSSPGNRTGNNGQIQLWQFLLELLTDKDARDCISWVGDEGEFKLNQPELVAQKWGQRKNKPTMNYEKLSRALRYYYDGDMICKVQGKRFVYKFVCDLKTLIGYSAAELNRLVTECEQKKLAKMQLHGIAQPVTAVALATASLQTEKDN
Put shortly: as §1

For the next assay, the target named is SPIB (Homo sapiens, UniProt Q01892 1-262). Put shortly:
as §1

For another assay, the target named is T3, ELK3 (Homo sapiens, UniProt P41970 1-407).
T3 sequence: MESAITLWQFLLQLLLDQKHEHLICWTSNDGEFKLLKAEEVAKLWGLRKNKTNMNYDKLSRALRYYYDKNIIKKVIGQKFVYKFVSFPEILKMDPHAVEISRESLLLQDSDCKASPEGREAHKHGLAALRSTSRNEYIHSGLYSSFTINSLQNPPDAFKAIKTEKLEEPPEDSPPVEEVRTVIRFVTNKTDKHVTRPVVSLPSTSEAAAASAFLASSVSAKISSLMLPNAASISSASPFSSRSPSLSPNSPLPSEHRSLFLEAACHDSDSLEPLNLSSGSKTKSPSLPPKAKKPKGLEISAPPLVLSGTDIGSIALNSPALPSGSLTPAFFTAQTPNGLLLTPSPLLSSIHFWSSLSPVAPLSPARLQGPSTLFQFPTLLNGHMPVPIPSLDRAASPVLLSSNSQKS
Put shortly: as §1

Another assay concerns the target ETV5 (Homo sapiens, UniProt P41161 1-510). In a few lines: as §1
The target of a further assay is T4, SPIC (Homo sapiens, UniProt Q8N5J4 1-248).
T4 sequence: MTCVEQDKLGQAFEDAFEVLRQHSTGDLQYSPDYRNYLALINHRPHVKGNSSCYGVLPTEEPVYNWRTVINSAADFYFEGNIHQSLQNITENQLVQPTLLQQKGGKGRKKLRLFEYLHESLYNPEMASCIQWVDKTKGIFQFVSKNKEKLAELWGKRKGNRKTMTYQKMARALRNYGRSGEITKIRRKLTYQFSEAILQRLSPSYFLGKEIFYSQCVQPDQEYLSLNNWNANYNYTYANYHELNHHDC
Put shortly:
as §1

A further assay has as its target ELF4 (Homo sapiens, UniProt Q99607 1-663). In a few lines: as §1
The target in the next assay is T5, ELK4 (Homo sapiens, UniProt P28324-2 1-405).
T5 sequence: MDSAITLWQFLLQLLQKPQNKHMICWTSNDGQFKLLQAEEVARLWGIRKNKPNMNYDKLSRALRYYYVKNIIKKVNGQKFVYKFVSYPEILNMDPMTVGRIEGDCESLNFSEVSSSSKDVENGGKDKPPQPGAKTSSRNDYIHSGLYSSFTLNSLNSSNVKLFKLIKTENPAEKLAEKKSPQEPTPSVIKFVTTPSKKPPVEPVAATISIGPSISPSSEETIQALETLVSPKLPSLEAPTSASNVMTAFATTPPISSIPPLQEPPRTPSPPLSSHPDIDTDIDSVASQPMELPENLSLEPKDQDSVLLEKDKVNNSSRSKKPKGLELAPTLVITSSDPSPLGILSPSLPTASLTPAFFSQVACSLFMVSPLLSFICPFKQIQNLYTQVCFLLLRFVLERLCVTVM
Put shortly:
as §1

The next assay deals with T6, ELF3 (Homo sapiens, UniProt P78545 1-371).
T6 sequence: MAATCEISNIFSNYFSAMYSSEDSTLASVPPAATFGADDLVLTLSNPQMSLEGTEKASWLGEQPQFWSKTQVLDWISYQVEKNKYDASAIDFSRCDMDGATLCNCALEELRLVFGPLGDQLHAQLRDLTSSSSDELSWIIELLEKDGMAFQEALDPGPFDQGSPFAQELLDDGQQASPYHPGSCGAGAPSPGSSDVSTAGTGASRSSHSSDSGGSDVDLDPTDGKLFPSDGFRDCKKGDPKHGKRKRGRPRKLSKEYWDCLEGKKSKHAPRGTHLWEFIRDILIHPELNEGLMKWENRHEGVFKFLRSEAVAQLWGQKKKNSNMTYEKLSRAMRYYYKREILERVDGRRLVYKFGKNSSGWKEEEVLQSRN
In a few lines: as §1

Another assay has as its target T7, ETV3L (Homo sapiens, UniProt Q6ZN32 1-361).
T7 sequence: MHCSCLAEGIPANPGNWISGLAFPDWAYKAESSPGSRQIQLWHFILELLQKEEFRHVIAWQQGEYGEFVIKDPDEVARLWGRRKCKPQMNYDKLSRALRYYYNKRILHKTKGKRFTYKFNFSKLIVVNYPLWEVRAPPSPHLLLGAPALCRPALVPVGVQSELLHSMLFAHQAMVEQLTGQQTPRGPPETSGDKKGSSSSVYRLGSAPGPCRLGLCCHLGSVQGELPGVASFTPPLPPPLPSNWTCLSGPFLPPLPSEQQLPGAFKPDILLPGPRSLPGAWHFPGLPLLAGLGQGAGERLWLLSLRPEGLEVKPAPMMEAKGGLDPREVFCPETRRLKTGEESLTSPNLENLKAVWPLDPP
In a few lines: as §1

In the next assay the target is T8, ETV7 (Homo sapiens, UniProt Q9Y603 1-341).
T8 sequence: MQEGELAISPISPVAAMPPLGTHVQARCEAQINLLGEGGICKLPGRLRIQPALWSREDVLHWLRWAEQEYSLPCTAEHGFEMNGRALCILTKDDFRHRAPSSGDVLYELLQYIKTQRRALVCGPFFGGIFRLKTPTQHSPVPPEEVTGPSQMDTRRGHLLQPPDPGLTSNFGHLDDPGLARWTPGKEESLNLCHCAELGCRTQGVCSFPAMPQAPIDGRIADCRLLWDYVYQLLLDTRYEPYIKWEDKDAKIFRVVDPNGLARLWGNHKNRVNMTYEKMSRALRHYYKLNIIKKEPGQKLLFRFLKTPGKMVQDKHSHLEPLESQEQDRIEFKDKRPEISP
In a few lines: as §1

The next assay deals with T9, ETV3 (Homo sapiens, UniProt P41162-2 1-143).
T9 sequence: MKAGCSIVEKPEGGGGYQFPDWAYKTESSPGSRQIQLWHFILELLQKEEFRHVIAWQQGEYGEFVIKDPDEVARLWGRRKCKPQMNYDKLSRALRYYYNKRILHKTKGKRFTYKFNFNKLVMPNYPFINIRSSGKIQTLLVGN
In a few lines: as §1

ETV5, sequence (P41161 whole entry): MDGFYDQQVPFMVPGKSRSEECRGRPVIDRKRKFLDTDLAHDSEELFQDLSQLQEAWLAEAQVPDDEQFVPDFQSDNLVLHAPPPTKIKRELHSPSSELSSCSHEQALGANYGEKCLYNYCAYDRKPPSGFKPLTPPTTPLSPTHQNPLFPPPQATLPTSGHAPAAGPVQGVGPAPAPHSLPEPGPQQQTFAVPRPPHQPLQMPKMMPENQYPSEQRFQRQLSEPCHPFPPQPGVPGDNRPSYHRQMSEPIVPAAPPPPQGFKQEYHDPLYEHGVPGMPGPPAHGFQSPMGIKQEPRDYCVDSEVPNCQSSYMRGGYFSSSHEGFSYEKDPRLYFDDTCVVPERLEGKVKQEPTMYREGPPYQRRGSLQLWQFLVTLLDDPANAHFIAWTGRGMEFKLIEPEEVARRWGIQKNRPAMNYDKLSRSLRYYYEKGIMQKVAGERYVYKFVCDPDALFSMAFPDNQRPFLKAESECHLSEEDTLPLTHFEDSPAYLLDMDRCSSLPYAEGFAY
ELF4, sequence (Q99607 whole entry): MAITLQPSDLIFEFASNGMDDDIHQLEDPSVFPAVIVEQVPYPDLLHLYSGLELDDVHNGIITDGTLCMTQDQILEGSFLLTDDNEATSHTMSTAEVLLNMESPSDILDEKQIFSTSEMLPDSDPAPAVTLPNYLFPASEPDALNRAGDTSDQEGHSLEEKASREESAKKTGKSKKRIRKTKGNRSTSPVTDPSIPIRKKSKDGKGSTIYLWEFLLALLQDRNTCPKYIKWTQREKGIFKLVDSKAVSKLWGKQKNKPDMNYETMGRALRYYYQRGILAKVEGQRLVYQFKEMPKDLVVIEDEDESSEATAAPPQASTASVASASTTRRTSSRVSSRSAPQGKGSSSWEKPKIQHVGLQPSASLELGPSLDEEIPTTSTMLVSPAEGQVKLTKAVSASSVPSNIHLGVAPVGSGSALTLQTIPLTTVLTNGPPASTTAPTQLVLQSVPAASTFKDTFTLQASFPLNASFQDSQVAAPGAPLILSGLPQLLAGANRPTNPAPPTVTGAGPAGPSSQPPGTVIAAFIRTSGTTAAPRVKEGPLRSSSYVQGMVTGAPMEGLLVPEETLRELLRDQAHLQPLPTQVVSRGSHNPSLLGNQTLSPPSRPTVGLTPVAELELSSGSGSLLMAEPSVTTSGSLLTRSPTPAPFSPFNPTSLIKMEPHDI
SPIB, sequence (Q01892 whole entry): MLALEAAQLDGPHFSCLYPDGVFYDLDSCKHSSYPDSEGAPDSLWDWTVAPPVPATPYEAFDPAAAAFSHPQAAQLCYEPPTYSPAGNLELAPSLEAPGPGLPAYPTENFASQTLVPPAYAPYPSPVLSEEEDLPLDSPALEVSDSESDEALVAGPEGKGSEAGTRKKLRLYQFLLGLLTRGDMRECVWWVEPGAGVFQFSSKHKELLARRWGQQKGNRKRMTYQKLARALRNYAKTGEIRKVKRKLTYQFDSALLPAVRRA

On to CGCGCG, for which the binding signal with ELK1 is 1.07 fold enrichment (6-mer frequency, TF over GST control); with GABPA, 1.05 fold enrichment (6-mer frequency, TF over GST control); with SPIB it was 1.11 fold enrichment (6-mer frequency, TF over GST control); in the assay with ELK3 it was 1.04 fold enrichment (6-mer frequency, TF over GST control); in the assay with ETV5, 1.01 fold enrichment (6-mer frequency, TF over GST control); with SPIC, 1.14 fold enrichment (6-mer frequency, TF over GST control). Moreover, the binding signal in the assay with ELF4 was 1 fold enrichment (6-mer frequency, TF over GST control); with ELK4, 1.14 fold enrichment (6-mer frequency, TF over GST control); with ELF3, 1.06 fold enrichment (6-mer frequency, TF over GST control); with ETV3L, 1.07 fold enrichment (6-mer frequency, TF over GST control); with ETV7 it was 1.03 fold enrichment (6-mer frequency, TF over GST control); in the assay with ETV3, 1.1 fold enrichment (6-mer frequency, TF over GST control).
